According to PubChem BioAssay (Tox21):
Records with an inconclusive call do not appear. Activity calls are given as the source filed them. Unless noted, calls follow the shape of the dose curve; as a rule, active = well fitted curve in the direction sought with a large enough effect in the repeat runs; inconclusive = weak or mixed curves; inactive = no such curve, though single readings can be large; an effect the other way counts as inactive or inconclusive.

Legend:
[1] = qHTS assay to identify aromatase inhibitors - cell viability counter screen (AID 743084);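 also: cells stimulated with testosterone during compound exposure; nearly all actives have a fitted effect of over 55% in size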
[2] = qHTS assay to identify small molecule that activate the aryl hydrocarbon receptor (AhR) signaling pathway - cell viability counter screen (AID 743086);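 also: HepG2 liver cells carrying the AhR DRE luciferase reporter; series mostly up to about 70 µM; nearly all actives have a fitted effect of over 45% in size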
In short: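 HepG2-AhR-luc (HG2L7.5c1) cells, 4000/well, were preincubated 5 h at 37C, exposed to compound in qHTS format for 24 hr at 37C, then given CellTiter-Fluor for 30 min; viability was read as fluorescence in the reporter wells.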

[3] = qHTS assay to identify small molecule antagonists of the peroxisome proliferator-activated receptor gamma (PPARg) signaling pathway - cell viability counter screen (AID 743194); also: nearly all actives have a fitted effect of over 55% in size
In short: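 PPARg-UAS-bla HEK293H cells were plated, rested 5 h at 37 C, then treated with compounds plus rosiglitazone (50 nM final) for 17 h at 37 C; viability was then read by CellTiter-Glo luminescence after 30 min at room temperature.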

[4] = qHTS assay for small molecule agonists of the antioxidant response element (ARE) signaling pathway - cell viability counter screen (AID 743203; calls by dose curve; also: nearly all actives have a fitted effect of over 55% in size)
In short: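 Following 16 hrs of compound treatment at 37C, HepG2 cells with an ARE-controlled beta-lactamase gene were lysed with CellTiter-Glo. Luminescence was read after 30 min at room temperature.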

[5] = qHTS assay for small molecule activators of the heat shock response signaling pathway - cell viability counter screen (AID 743209); also: nearly all actives have a fitted effect of over 50% in size
In short: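 Readout: CellTiter-Glo luminescence, 30 min at room temperature. System: HSE-bla HeLa cells, 1500/well, plated overnight. Treatment: compounds in DMSO, 5 h at 37 C.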

[6] = qHTS assay for small molecule activators of the heat shock response signaling pathway (AID 743210; active = well fitted activation curve with a large enough effect in the signal ratio in the repeat runs, with a control signal flat, not every such curve was filed as active; the % refers to the signal ratio;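 also: HeLa cells with beta-lactamase reporter driven by heat shock elements; series mostly up to about 63 µM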)
In short: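 Reporter gene assay: HeLa cells stably bearing an HSE-bla construct, compound treatment 5 h at 37 C, LiveBLAzer substrate 2.5 h at RT, fluorescence intensity.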

[7] = qHTS assay to identify small molecule agonists of the peroxisome proliferator-activated receptor delta (PPARd) signaling pathway - cell viability counter screen (AID 743211); also: nearly all actives have a fitted effect of over 55% in size; also: potency is read from the fitted curve at half-maximal effect
In short: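 Following 5 h plating at 37 C and 5% CO2, PPARd UAS-bla HEK293H cells took up test compounds for 17 h. Viability was quantified by luminescence 30 min after CellTiter-Glo addition at room temperature.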

[8] = qHTS assay to identify small molecule antagonists of the peroxisome proliferator-activated receptor delta (PPARd) signaling pathway - cell viability counter screen (AID 743213); also: nearly all actives have a fitted effect of over 50% in size; also: potency is read from the fitted curve at half-maximal effect
In short: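 CellTiter-Glo was added to PPARd-bla HEK293H wells following 17 h compound treatment in the presence of 300 nM L165041. Luminescence was recorded after 30 min at room temperature.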

[9] = qHTS assay to identify small molecule agonists of the farnesoid-X-receptor (FXR) signaling pathway - cell viability counter screen (AID 743218); also: nearly all actives have a fitted effect of over 45% in size
In short: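 Parallel cytotoxicity test: compound-treated (16 h, 37 C) HEK 293T FXR-bla reporter cells were lysed with CellTiter-Glo and luminescence recorded.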

[10] = qHTS assay to identify small molecule antagonists of the farnesoid-X-receptor (FXR) signaling pathway - cell viability counter screen (AID 743221; active = well fitted cell-killing curve with a large enough effect in the repeat runs, not every such curve was filed as active; also: nearly all actives have a fitted effect of over 50% in size; also: potency is read from the fitted curve at half-maximal effect)
In short: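 Compound effects on cell number were measured as CellTiter-Glo luminescence in HEK 293T cells expressing FXR-UAS-bla, after 16 h at 37 C with 50 uM CDCA (final).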

[11] = target: Peroxisome proliferator-activated receptor gamma (Homo sapiens) (UniProt P37231); test: qHTS assay to identify small molecule antagonists of the peroxisome proliferator-activated receptor gamma (PPARg) signaling pathway (AID 743191; calls by dose curve; also: series mostly up to about 63 µM; nearly all actives have a fitted effect of over 30% in size)
In short: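 GeneBLAzer PPARg UAS-bla HEK293H cells carrying a UAS-driven beta-lactamase reporter were plated at 3000 cells/well, preincubated 5 h at 37C, then given compound for 17 h at 37C; LiveBLAzer B/G FRET substrate was read after 1 h at room temperature.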

[12] = target: Peroxisome proliferator-activated receptor delta (Homo sapiens) (UniProt Q03181); test: qHTS assay to identify small molecule agonists of the peroxisome proliferator-activated receptor delta (PPARd) signaling pathway (AID 743212; calls by dose curve)
In short: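 A PPARd-bla HEK293H line with beta-lactamase under an Upstream Activator Sequence is treated with compounds at 37 C. Substrate loading for 2 h at room temperature precedes the fluorescence measurement.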

[13] = target: Peroxisome proliferator-activated receptor delta (Homo sapiens) (UniProt Q03181); test: qHTS assay to identify small molecule antagonists of the peroxisome proliferator-activated receptor delta (PPARd) signaling pathway (AID 743215; active = well fitted inhibition curve with a large enough effect in the signal ratio in the repeat runs, not every such curve was filed as active; the % refers to the signal ratio;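 also: cells stimulated with agonist L165041 at 300 nM final during compound exposure; series mostly up to about 62 µM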)
In short: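 HEK293H UAS-bla, PPARd; agonist L165041 300 nM final with cpd in DMSO; 37 C 17 h; FRET substrate, RT 2 h; fluorescence intensity.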

[14] = target: Bile acid receptor (Homo sapiens) (UniProt Q96RI1); test: qHTS assay to identify small molecule antagonists of the farnesoid-X-receptor (FXR) signaling pathway (AID 743217; active = well fitted inhibition curve with a large enough effect in the signal ratio in the repeat runs, not every such curve was filed as active; the % refers to the signal ratio)
In short: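 GeneBLAzer FXR-UAS-bla HEK 293T, CDCA-stimulated (50 uM final). Compound treatment 16 h, 37 °C. Detection: beta-lactamase cleavage of B/G FRET substrate, fluorescence.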

[15] = target: Bile acid receptor (Homo sapiens) (UniProt Q96RI1); test: qHTS assay to identify small molecule agonists of the farnesoid-X-receptor (FXR) signaling pathway (AID 743220; active = well fitted activation curve with a large enough effect in the signal ratio in the repeat runs, not every such curve was filed as active; the % refers to the signal ratio)
In short: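 Beta-lactamase reporter under UAS control in GeneBLAzer FXR HEK 293T cells (5000/well) measured with LiveBLAzer FRET substrate after 2 h at room temperature. Compound exposure lasted 16 h at 37C.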

[16] = target: Vitamin D3 receptor (Homo sapiens) (UniProt P11473); test: qHTS assay to identify small molecule agonists of the vitamin D receptor (VDR) signaling pathway (AID 743222; calls by dose curve)
In short: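 In VDR-bla cells, compound-induced beta-lactamase expression is quantified by FRET substrate fluorescence. Treatment lasts 16 h at 37C; substrate develops 2 h at room temperature.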

[17] = target: Vitamin D3 receptor (Homo sapiens) (UniProt P11473); test: qHTS assay to identify small molecule antagonists of the vitamin D receptor (VDR) signaling pathway (AID 743223; active = well fitted inhibition curve with a large enough effect in the signal ratio in the repeat runs, not every such curve was filed as active; the % refers to the signal ratio)
In short: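 Beta-lactamase activity in VDR-bla cells is measured by FRET substrate fluorescence (2 h, room temperature) after cells spend 16 h at 37C with test compound and 3 nM final 1alpha,25-dihydroxyvitamin D3.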

[18] = qHTS assay for small molecule agonists of the antioxidant response element (ARE) signaling pathway (AID 743202; active = well fitted activation curve with a large enough effect in the signal ratio in the repeat runs, not every such curve was filed as active; the % refers to the signal ratio)
In short: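 Compounds delivered in DMSO to ARE-bla HepG2 cells (2,000 cells/well, pre-incubated 5 h) and left 16 h at 37 C. LiveBLAzer B/G FRET substrate then added for 2 h at RT before fluorescence reading.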

[19] = target: Aryl hydrocarbon receptor (Homo sapiens) (UniProt P35869); test: qHTS assay to identify small molecule that activate the aryl hydrocarbon receptor (AhR) signaling pathway (AID 743085);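 also: HG2L7.5c1 human HepG2 liver cells with stably integrated DRE-driven firefly reporter; series mostly up to about 70 µM; nearly all actives have a fitted effect of over 15% in size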
In short: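 Measured in HG2L7.5c1 cells: CellTiter-Fluor signal (30 min incubation, 37C) for viability, then luciferase luminescence (30 min, room temperature). Compound contact time was 24 h at 37C, following a 5 h pre-incubation.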

[20] = target: Peroxisome proliferator-activated receptor gamma (Homo sapiens) (UniProt P37231); test: qHTS assay to identify small molecule agonists of the peroxisome proliferator-activated receptor gamma (PPARg) signaling pathway (AID 743094; active = well fitted activation curve with a large enough effect in the signal ratio in the repeat runs, not every such curve was filed as active; the % refers to the signal ratio)
In short: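 Compounds dissolved in DMSO were added to PPARg UAS-bla HEK293H cells for 17 h at 37C, and reporter expression was quantified by fluorescence intensity after 1 h with LiveBLAzer B/G FRET substrate.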

Measured: Potency

Sequence of Peroxisome proliferator-activated receptor gamma (Homo sapiens) (P37231 whole entry, looked up): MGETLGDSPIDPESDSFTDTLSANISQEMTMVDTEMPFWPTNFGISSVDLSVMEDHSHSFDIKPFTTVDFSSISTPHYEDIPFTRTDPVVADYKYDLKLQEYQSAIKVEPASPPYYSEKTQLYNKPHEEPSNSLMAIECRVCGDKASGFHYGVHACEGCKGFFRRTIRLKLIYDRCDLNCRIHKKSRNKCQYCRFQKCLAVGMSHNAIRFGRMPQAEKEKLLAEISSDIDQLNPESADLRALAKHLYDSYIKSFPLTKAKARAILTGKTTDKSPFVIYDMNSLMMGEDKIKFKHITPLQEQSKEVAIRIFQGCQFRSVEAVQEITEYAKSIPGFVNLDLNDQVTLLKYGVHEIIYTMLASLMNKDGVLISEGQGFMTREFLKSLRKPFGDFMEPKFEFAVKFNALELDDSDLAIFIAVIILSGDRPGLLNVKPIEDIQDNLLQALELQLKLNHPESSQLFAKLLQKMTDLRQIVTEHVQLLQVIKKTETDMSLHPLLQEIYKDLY
Sequence of Peroxisome proliferator-activated receptor delta (Homo sapiens) (Q03181 whole entry, looked up): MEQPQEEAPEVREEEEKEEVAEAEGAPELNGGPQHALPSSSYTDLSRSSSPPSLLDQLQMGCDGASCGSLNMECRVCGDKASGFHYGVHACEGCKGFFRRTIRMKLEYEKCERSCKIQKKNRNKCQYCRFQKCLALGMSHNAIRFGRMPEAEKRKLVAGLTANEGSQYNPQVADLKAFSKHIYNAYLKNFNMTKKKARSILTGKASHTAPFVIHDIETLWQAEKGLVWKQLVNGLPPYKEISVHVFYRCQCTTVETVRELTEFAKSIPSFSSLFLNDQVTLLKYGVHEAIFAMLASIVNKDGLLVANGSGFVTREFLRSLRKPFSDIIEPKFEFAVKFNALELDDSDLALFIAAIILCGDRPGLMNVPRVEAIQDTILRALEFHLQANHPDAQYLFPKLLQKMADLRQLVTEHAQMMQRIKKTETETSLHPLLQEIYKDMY
Sequence of Vitamin D3 receptor (Homo sapiens) (P11473 whole entry, looked up): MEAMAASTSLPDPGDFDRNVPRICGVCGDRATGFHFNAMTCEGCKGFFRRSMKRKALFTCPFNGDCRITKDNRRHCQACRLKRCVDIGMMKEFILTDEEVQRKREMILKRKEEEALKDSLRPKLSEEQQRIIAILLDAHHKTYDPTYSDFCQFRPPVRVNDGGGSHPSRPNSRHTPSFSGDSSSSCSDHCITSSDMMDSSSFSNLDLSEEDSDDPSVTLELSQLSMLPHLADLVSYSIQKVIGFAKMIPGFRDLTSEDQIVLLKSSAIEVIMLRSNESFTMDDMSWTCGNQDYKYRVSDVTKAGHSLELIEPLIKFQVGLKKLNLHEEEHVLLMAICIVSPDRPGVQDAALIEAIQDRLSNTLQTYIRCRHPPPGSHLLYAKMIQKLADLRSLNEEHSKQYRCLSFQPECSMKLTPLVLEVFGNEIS
Sequence of Bile acid receptor (Homo sapiens) (Q96RI1 whole entry, looked up): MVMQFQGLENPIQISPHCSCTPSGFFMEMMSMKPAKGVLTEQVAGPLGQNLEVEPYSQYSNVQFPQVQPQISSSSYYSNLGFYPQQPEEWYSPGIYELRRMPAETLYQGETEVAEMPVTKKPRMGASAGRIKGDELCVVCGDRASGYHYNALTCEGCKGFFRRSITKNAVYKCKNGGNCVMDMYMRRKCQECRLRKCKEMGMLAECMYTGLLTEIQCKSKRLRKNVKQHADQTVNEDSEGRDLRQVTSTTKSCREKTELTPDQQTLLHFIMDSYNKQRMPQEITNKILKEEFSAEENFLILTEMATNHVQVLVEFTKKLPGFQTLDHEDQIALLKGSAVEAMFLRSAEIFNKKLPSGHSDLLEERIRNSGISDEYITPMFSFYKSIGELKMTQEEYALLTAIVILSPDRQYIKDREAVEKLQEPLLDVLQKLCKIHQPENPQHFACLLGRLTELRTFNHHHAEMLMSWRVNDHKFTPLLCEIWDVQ
Sequence of Aryl hydrocarbon receptor (Homo sapiens) (P35869 whole entry, looked up): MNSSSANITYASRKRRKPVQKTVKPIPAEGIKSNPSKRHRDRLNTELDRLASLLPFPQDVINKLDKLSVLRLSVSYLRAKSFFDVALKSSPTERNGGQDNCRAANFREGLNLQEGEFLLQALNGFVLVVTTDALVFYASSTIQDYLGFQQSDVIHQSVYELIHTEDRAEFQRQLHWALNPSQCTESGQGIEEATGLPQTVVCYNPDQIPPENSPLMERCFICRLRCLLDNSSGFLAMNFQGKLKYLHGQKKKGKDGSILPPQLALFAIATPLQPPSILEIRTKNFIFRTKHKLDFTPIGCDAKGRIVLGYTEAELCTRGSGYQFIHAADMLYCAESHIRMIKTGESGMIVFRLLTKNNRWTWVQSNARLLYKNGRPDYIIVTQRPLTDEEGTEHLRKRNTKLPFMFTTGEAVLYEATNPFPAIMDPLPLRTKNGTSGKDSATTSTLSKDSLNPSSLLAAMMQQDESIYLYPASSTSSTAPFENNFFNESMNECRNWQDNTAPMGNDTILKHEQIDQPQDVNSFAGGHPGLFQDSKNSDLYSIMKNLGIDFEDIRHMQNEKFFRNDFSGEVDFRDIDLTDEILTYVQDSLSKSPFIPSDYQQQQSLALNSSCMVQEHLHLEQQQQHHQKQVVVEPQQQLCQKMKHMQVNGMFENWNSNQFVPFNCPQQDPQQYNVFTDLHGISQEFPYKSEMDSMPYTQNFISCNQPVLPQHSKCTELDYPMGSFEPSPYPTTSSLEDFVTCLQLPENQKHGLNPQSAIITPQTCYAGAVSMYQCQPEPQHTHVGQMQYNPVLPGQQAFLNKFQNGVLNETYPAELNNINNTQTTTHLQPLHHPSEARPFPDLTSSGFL

C=C(C)[C@H]1CC=C(C)CC1
inactive: [1] | [2] | [3] | [4] | [5] | [6] | [7] | [8] | [9] | [10]

CNC(=O)c1c(I)c(NC(=O)CCCCC(=O)Nc2c(I)c(C(=O)O)c(I)c(C(=O)NC)c2I)c(I)c(C(=O)O)c1I
not listed: [1] | [2] | [9] | [18] | [19] | [20]
inactive: all other assays above

COc1ccc2cc(C=O)ccc2c1
not listed: [1] | [2] | [11] | [14] | [15] | [19] | [20]
inactive: all other assays above

Cc1c(F)cc2c(=O)c(C(=O)O)cn3c2c1CCC3C (stereo not drawn)
inactive: [4] | [5] | [6] | [7] | [12] | [8] | [9] | [10] | [16] | [17]

C/C=C1\C(=O)C[C@H]2[C@@H]3CCC4=CC(=O)CC[C@]4(C)[C@H]3CC[C@]12C
inactive: [1] | [2] | [3] | [4] | [5] | [6] | [7] | [8] | [9] | [10]

COC(=O)[C@H]1[C@H]2C[C@@H]3c4[nH]c5cc(OC)ccc5c4CCN3C[C@H]2C[C@@H](OC(=O)COc2ccc(OC)cc2)[C@@H]1OC
inactive: [1] | [2] | [3] | [4] | [5] | [7] | [10]

CC(O)CN(CCCN(C)C)CCCN(C)C (stereo not drawn)
inactive: [2] | [5] | [6] | [7] | [8] | [9] | [10] | [16] | [17]

N#CCN(CC#N)CCN(CC#N)CC#N
not listed: [1] | [9] | [11] | [14] | [15] | [16] | [19] | [20]
inactive: all other assays above

O=C(O)C1CCC1
not listed: [1] | [2] | [14] | [15] | [18] | [19] | [20]
inactive: all other assays above

CCCCCCC(CCCCCCCCCCC(=O)OCC(COC(C)=O)OC(C)=O)OC(C)=O (stereo not drawn)
not listed: [9] | [11] | [12] | [14] | [18] | [19] | [20]
inactive: all other assays above

CC(C)CCCCCCN
not listed: [1] | [14] | [15] | [16] | [17]
inactive: all other assays above

CC(C)CCCC(C)CCCC(C)CCCCC(C)CCCC(C)CCCC(C)C (stereo not drawn)
not listed: [11] | [14] | [15] | [19] | [20]
inactive: all other assays above

O=c1[nH]c2ccccc2c(=O)n1CCCl
not listed: [1] | [2] | [11] | [14] | [15] | [18] | [19] | [20]
inactive: all other assays above

CN(C)C(=O)C(CCN1CCC(O)(c2ccc(Cl)cc2)CC1)(c1ccccc1)c1ccccc1
active: [7] 23.7 µM | [8] 11.9 µM | [10] 29.8 µM
inactive: [5] | [6] | [15] | [17]

NC(=O)CCCCC1CCSS1 (stereo not drawn)
not listed: [1] | [9] | [18]
inactive: all other assays above

Cc1ccc(N)cc1[N+](=O)[O-]
not listed: [14] | [15] | [19] | [20]
inactive: all other assays above
